The target in test [1] is Albumin (Bos taurus) (UniProt P02769). In words: compounds binding labelled BSA control protein – biochemical, small-molecule microarray, Alexa647 label, 635/667 nm fluorescence, artefact control for SMM control protein annotation, profiling panel (AID 1118).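 Also: score merges 667 nm emission intensity and signal-to-noise per printed compound spot.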 As to conditions: BSA-A647 binding, fluorescence 635 nm, higher = more signal.
Test [2] is described as follows: probe aXIP binding to arrayed compounds – biochemical, NeuroSMM set, 635/667 nm fluorescence, primary screen (AID 1119).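 Also: probe is the protein aXip251-270 applied at 1 µg/mL to compound-printed slides; binding of probe to printed compounds measured as 667 nm fluorescence plus signal to noise.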 The conditions noted are these: small-molecule microarray, higher = more signal, called active from +8 up or from −8 down.
Test [3] in a line: probe aNOTCH3 binding on compound microarray – biochemical, small-molecule microarray, 635/667 nm fluorescence, primary screen (AID 1120).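 Also: probe is a biotin-tagged antibody raised against NOTCH3 rather than NOTCH3 protein; score merges spot fluorescence near 667 nm with spot signal to noise.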 As to conditions: higher = more signal.
Test [4] in a line: probe aNOTCH2 binding on compound microarray – biochemical, small-molecule microarray, 635/667 nm fluorescence, primary screen (AID 1121).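 Also: score merges feature fluorescence read at 667 nm with its signal to noise.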 The conditions noted are these: higher = more signal.
In test [5] the target is Carbonic anhydrase 2 (Homo sapiens) (UniProt P00918). Put plainly: compounds binding carbonic anhydrase 2 – biochemical, small-molecule microarray, Alexa647-labelled CAII, profiling panel (AID 1122). As to conditions: CAII-A647 binding fluorescence, higher = more signal.
Test [6] is described as follows: COS7 lysate on small-molecule microarray, probe aHis, 635 nm (AID 1123).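 Also: z-score combines 667nm fluorescence intensity with signal-to-noise per printed compound spot.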 The conditions noted are these: COS7 cell lysate, fluorescence, higher = more signal.
Test [7] in a line: probe aLAP1 signal on lysate-treated microarray – cell lysate, small-molecule microarray, COS7 lysate, primary screen (AID 1124).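 Also: lysate comes from COS7 cells expressing LAP1 and is applied at 0.3 µg/mL; score merges spot fluorescence near 667 nm with signal-to-noise over triplicate slides.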 The conditions noted are these: probe aLAP1, fluorescence, higher = more signal.
Test [8] has as its system Sam68 (KHDRBS1). Put plainly: compounds binding KHDRBS1 protein – biochemical, small-molecule microarray, 635 nm fluorescence, primary screen (AID 1125).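 Also: score merges 667 nm channel intensity with signal to noise over triplicate slides.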 As to conditions: higher = more signal.
Test [9] relates to Chordin-like protein 2 (CHRDL2). Put plainly: compounds binding chordin-like 2 – biochemical, small-molecule microarray, 635 nm fluorescence, primary screen (AID 1126).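 Also: printed compound slides probed with Chrdl2 protein at 4 µg/mL for 1 h at 4 C; score merges 667 nm emission intensity with signal to noise over three replicate slides.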 As to conditions: fluorescence 635 nm, higher = more signal.
For test [10], the target named is Concanavalin-A (Canavalia ensiformis) (UniProt P02866). In words: compounds binding concanavalin A lectin – biochemical, small-molecule microarray, Alexa647 label, 635 nm, artefact control for SMM control protein annotation, primary screen (AID 1127).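 Also: z combines 667 nm emission intensity with signal-to-noise across three replicate slides.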 As to conditions: ConA-A647 binding fluorescence, higher = more signal.
Concanavalin-A (Canavalia ensiformis), sequence (P02866 whole entry, looked up): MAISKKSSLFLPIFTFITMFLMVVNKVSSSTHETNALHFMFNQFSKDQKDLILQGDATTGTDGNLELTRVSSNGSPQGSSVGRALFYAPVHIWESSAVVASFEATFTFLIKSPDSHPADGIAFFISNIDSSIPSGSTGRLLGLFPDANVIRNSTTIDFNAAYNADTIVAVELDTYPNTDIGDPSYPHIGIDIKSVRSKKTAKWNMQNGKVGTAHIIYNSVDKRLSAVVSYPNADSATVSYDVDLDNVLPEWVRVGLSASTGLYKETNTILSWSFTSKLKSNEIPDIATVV

Active and inactive are the calls of the source.

Albumin (Bos taurus), sequence (P02769 whole entry, looked up): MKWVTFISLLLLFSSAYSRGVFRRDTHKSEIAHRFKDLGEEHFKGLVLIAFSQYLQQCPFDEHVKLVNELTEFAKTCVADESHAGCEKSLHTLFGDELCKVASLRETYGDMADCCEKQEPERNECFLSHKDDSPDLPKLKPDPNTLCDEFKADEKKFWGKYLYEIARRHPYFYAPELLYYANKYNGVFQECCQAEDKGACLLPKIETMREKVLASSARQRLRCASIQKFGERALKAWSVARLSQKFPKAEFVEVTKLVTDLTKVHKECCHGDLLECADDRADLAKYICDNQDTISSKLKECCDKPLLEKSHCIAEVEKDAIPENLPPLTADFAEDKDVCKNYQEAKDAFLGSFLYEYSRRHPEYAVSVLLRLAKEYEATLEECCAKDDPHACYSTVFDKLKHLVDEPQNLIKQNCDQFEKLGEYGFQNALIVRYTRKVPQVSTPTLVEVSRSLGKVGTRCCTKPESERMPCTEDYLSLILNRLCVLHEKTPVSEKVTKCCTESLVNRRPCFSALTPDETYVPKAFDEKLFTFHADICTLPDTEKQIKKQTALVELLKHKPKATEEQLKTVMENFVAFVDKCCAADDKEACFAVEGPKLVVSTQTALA

As to `COc1cc2c(cc1OC)CN(C(=O)[C@@H]1[C@H]3C(=O)O[C@H](c4ccccc4)[C@H](c4ccccc4)N3[C@H](c3ccc(OCCO)cc3)[C@@]13C(=O)Nc1ccc(C#CC4(O)CCCCCC4)cc13)CC2`, the composite z-score in [1] was 0.872; in [3], 0.398; in [4] it was -0.166; in test [5], 0.543; in test [6], 2.03; in [7], 0.514. The figures for the composite z-score in [8], in [9] and in test [10] were 1.32, 0.978 and 1.13, respectively. Moreover, in [2], the composite Z-score is 0.266 (inactive).
Regarding `O=C(NCC(F)(F)F)[C@@H]1c2ccccc2C(=O)N(Cc2cc(F)cc(C(F)(F)F)c2)[C@H]1c1ccc(CO)cc1`, the composite z-score is -0.463 in test [1]; -0.355 in [3]; -0.0644 in [4]; 0.295 in test [5]; 0.837 in test [6]; -0.0879 in [7]. The composite z-score is -0.639 in test [8], -1.11 in test [9] and -0.236 in test [10]. In addition, in [2], the composite Z-score was 0.57 (inactive).
With `CN1C(=O)C2C=CC(C(O)COCc3ccccc3)N(N(c3ccccc3)c3ccccc3)C2C1=O` (stereo not given), the composite z-score is 0.319 in [1]; 0.227 in test [3]; -0.0173 in [4]; 0.412 in test [5]; 1.62 in test [6]; 0.0687 in test [7]. For the same molecule, the composite z-score is 1.05 in test [8], -0.571 in [9] and 0.671 in test [10]. Further, the composite Z-score in test [2] is 0.453 (inactive).
For the molecule `CCOC(=O)C1=C[C@@H](c2ccccc2)N(S(=O)(=O)c2ccc(C)cc2)[C@H]1c1ccccc1Cl`, the composite z-score came to 0.729 in test [1]; 0.112 in test [3]; 0.23 in test [4]; 0.389 in test [5]; 1.66 in test [6]; 0.772 in test [7]. For the same molecule, the values for the composite z-score in [8], in test [9] and in test [10] were 1.26, 0.359 and 0.752, respectively. Further, the composite Z-score in test [2] is 0.0277 (inactive).
As for `C=C(COC)C(=O)CC[C@@H](OC(=O)c1cccnc1)c1ccc(OCCO)cc1`, the composite z-score is -0.283 in test [1]; 0.176 in test [3]; 0.0362 in test [4]; 0.751 in test [5]; 1 in test [6]; 0.211 in test [7]. For the same molecule, the composite z-score in test [8] was 0.629; in [9], 1.12; in test [10], 0.388. Also, the composite Z-score in [2] is 0.517 (inactive).
Take `CCOC(=O)C1=CC[C@@H](c2ccc(OCc3ccccc3)c(OC)c2)N(S(=O)(=O)c2ccc(C)cc2)[C@H]1c1ccc(SC)cc1`: the composite z-score came out at 0.783 in [1]; 0.386 in [3]; 0.202 in test [4]; 0.625 in [5]; 2.53 in test [6]; 0.157 in [7]. Moreover, the composite z-score in test [8] was 1.31; in test [9] it was 0.525; in test [10], 0.806. For the same molecule, the composite Z-score in test [2] is 0.207 (inactive).
With `COc1ccc([Si](C)(C)[C@@H]2[C@@H](CCn3cc([C@H](O)c4ccccc4)nn3)O[C@]3(C(=O)N(Cc4ccc(N5CCC5=O)cc4)c4ccccc43)[C@H]2C)cc1`, the composite z-score in test [1] was 0.0006; in [3] it was -0.505; in test [4], -0.0849; in [5] it was -0.266; in test [6] it was 0.121; in [7], -0.426. In addition, the composite z-score is -0.323 in test [8], -0.0871 in test [9] and 0.469 in test [10]. Further, in [2], the composite Z-score is 0.811 (inactive).
In the case of `CCCNC(=O)[C@@]1(c2ccc([N+](=O)[O-])cc2)CC(=O)N(C2CCCCC2)[C@@H]1c1ccc(CO)cc1`, the composite z-score in [1] is 0.0308; in [3], 0.135; in [4], -0.0406; in test [5], 0.66; in [6] it was 2.01; in [7], 0.999. For the same molecule, the composite z-score worked out at 1.25 in test [8], 0.19 in test [9] and 0.95 in test [10]. Besides, in [2], the composite Z-score was 0.173 (inactive).
On to `COc1ccc([Si](C)(C)[C@@H]2[C@@H](CC(=O)N3Cc4ccccc4C[C@H]3CO)O[C@]3(C(=O)N(C)c4ccccc43)[C@H]2C)cc1`, for which the composite z-score in test [1] was 0.63; in test [3], 0.215; in test [4], 0.014; in test [5], 0.723; in test [6] it was 0.475; in [7], -0.0284. Besides, the composite z-score in test [8] came to 1.3; in test [9], 1.13; in [10] it was 1.17. Also, the composite Z-score in test [2] is 1.22 (inactive).
For `COc1cc(CO)cc(I)c1O[C@H]1C=C(C(=O)NCCO)C[C@@H](NCc2ccc(F)cc2)[C@@H]1O`, the composite z-score is -1.03 in [1]; -0.118 in [3]; -0.148 in test [4]; 0.223 in test [5]; 0.369 in test [6]; 0.205 in [7]. The composite z-score in test [8] came to 0.352; in [9] it was 0.306; in [10] it was 0.0901. Besides, the composite Z-score in [2] is 0.328 (inactive).
Consider `COCCOC(=O)N1C(=O)[C@@]2(c3cc(C#CCCO)ccc31)[C@H](c1ccccc1OCCO)N1[C@H](c3ccccc3)[C@H](c3ccccc3)OC(=O)[C@H]1[C@@H]2C(=O)Nc1nc2ccccc2s1`, for which the composite z-score in test [1] is 0.802; in test [3], 0.108; in test [4], -0.0352; in test [5], 0.729; in [6], 2.02; in test [7], 0.967. For the same molecule, the values for the composite z-score in [8], in [9] and in test [10] were 1.29, 0.0314 and 1.09, respectively. For the same molecule, in [2], the composite Z-score was 0.048 (inactive).
Turning to `CCCC[C@@H](O)C1=C(COc2ccccc2)C[C@H]2C(=O)N(C)C(=O)[C@H]2[C@H]1CO`, the composite z-score was -0.261 in [1]; -0.201 in test [3]; -0.173 in test [4]; -0.482 in test [5]; -0.61 in test [6]; -0.357 in test [7]. Besides, the composite z-score in [8] was -0.501; in test [9] it was 0.103; in test [10] it was -0.425. Besides, the composite Z-score in test [2] was -0.191 (inactive).
On to `CCOC(=O)c1ccc(NC(=O)O[C@H]2[C@H](OC(=O)Nc3ccc4c(c3)OCO4)[C@H](OC(=O)Nc3ccc4c(c3)OCO4)[C@@H](OC)O[C@@H]2CO)cc1`, for which the composite z-score in [1] came out at 0.0541; in [3] it was 0.411; in test [4] it was 0.077; in [5], 0.49; in test [6], 1.52; in [7], 0.551. Also, the composite z-score in test [8] turned out to be 1.3; in test [9], 0.393; in test [10], 1.18. The composite Z-score in test [2] is 1.52 (inactive).
Take `C=C(C)[C@@H]1CC=C(C(O)C2C=CC3C(=O)N(c4ccccc4)C(=O)C3N2Nc2ccccc2F)CC1` (stereo not given in full): the composite z-score in test [1] is 0.956; in test [3] it was 0.466; in [4], -0.0467; in [5] it was 0.747; in test [6], 3.08; in test [7], -0.102. The composite z-score in test [8] amounted to 1.34; in [9] it was 0.0095; in [10] it was 1.13. The composite Z-score in test [2] is 0.117 (inactive).

For the origin of these results see PubChem BioAssay.
